Results taken from PubChem BioAssay.
Where “and” joins values, the source holds several entries; their conditions need not be identical. Equal entries are not always repeated. Calls of active or inactive are those of the source. Cut-off read from the data, not from the text of the source, unless noted: active = parasite load remaining mostly below about 12% (no sharp cut-off); inactive = mostly above about 10%. Peptide text beside a SMILES is read from it.

Assays:
[1] = P. berghei load reduction in hepatocytes – cell-based, HepG2, luciferase luminescence, HepG2 viability, primary screen (AID 624349);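 note: 100% = mean of DMSO negative control wells on the same plate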; conditions: P. berghei liver stage in HepG2, luciferase luminescence, concentration not given here; parasite load remaining: stronger effect = lower value; viability: measured here: HepG2 viability without parasites
[2] = Wnt pathway potentiators raising nuclear beta-catenin – imaging, WNT3A-conditioned medium, mouse C2C12, NPC library, primary screen (AID 1117326; in the data active = nuclear beta-catenin stimulation mostly above about 4.2%, no sharp cut-off; inactive = mostly below about 10%; note: reference of the scale not given here); conditions: stronger effect = higher value
[3] = stimulators of insulin release from INS-1E, primary screen, cell-based, 5 mM glucose, NPC library (AID 1117329;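 active = compound raises insulin release from rat beta cells at 5 mM glucose, no numeric limit stated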; note: reference of the scale not given here); conditions: rat INS-1E insulin secretion, at 10 µM, stronger effect = higher value
[4] = growth inhibition of GSK3B-pretreated HCT116 cells – cell-based, CellTiter-Glo, 0.2 to 20 µM (AID 1117336;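 active = compounds lowering colon cancer cell viability after pretreatment blocking the GSK3B kinase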); conditions: HCT116 viability after GSK3B inhibitor, at 20 µM, stronger effect = higher value
[5] = inhibition of endothelial tube formation, primary screen, imaging, VEGF stimulated, CD31 staining, tube area, NPC library (AID 1117340;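 active = compound that reduces growth-factor-driven endothelial tube area in a mixed cell culture, no cutoff stated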); conditions: VEGF-stimulated ADSC/ECFC co-culture, at 10 µM, stronger effect = higher value
[6] = GLP1 release stimulators, primary, NCI-H716, NPC library (AID 1117341;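 active = compound raises GLP1 secretion from the human gut endocrine cells, with no numeric limit stated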; note: reference of the scale not given here); conditions: NCI-H716 cells, at 10 µM, stronger effect = higher value
[7] = HCT116 colon cancer cell growth inhibition, primary screen, CellTiter-Glo luminescence, NPC library (AID 1117342;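 active = compounds that lower survival of HCT116 colon cancer cells in the luminescence readout, no numeric limit stated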); conditions: at 20 µM (top of the series)
[8] = reduced SW480 viability measured with CellTiter-Glo, NPC library, primary (AID 1117343;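 active = compounds that lower viability of the colon cancer cells in the luminescence readout, with no numeric limit stated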); conditions: CellTiter-Glo luminescence; at 20 µM (top of the series)
[9] = NPC library primary testing for decreased DLD-1 cell viability via CellTiter-Glo (AID 1117346;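 active = compounds that lower survival of DLD-1 colon cancer cells in the luminescence readout, no cutoff given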); conditions: DLD-1 viability, CellTiter-Glo luminescence; at 20 µM (top of the series)
[10] = target: 6-phosphogluconate dehydrogenase, decarboxylating (Homo sapiens) (UniProt P52209); test: inhibition of human phosphogluconate dehydrogenase – biochemical, recombinant enzyme, NADPH absorbance, primary screen (AID 1159550;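 active = at least 20% inhibition of 6-phosphogluconate dehydrogenase activity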); conditions: recombinant 6PGD, NADPH absorbance 341 nm; at 10 µM; stronger effect = higher value
6-phosphogluconate dehydrogenase, decarboxylating (Homo sapiens), sequence (P52209 whole entry, looked up): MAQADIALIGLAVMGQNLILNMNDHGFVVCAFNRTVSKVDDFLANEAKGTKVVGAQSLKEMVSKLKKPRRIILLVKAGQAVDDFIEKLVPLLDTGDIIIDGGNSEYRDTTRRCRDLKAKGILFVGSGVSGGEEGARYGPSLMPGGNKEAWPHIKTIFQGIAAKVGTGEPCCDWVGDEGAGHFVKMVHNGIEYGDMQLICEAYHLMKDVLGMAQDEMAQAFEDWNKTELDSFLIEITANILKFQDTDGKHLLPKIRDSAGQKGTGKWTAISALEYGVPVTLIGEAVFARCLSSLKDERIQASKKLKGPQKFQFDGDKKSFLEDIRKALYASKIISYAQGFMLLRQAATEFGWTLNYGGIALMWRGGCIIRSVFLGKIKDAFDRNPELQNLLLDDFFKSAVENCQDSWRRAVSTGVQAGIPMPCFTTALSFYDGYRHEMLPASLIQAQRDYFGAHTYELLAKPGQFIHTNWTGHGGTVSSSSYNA

Row | Compound | parasite load remaining [1] | viability [1] | nuclear beta-catenin stimulation ([2]; at 10 µM) | nuclear beta-catenin stimulation ([2]; stimulation, at 2 µM) | insulin secretion stimulation [3] | viability decrease [4] | tube area decrease [5] | GLP1 secretion stimulation [6] | inhibition of viability [7] | viability decrease (inhibition) [8] | viability decrease (inhibition) [9] | inhibition [10]
1 | CC(=O)OCC(COC(C)=O)OC(C)=O | 142% (inactive) and 56.1% (inactive) | 73.5% and 86.5% | 0.2% (inactive) | 3.4% | 0.7% (inactive) | -25.5% (inactive) | -8.3% (inactive) | 0.1% (inactive) | -1.2% (inactive) | -5.5% (inactive) | -3.8% (inactive) | 1.31% (inactive)
2 | Cc1ccc(C(=O)C(C)CN2CCCCC2)cc1 (stereo not drawn) | 97.6% (inactive) | 70.5% | 1.5% (inactive) | 4.3% | 0.3% (inactive) | -13.7% (inactive) | -6.9% (inactive) | 4.8% (inactive) | 0.13% (inactive) | 2.3% (inactive) | -3.8% (inactive) | 7.71% (inactive)
3 | CN1CCC(OC(c2ccccc2)c2ccccc2)CC1 | 97.1% (inactive) and 89.2% (inactive) and 61.4% (inactive) | 96.1% and 75.8% and 94.2% | 0.7% (inactive) | 1.6% | 6.2% (inactive) | -31.3% (inactive) | 13.8% (inactive) | 4.2% (inactive) | 35.4% (inactive) | 37.7% (inactive) | -6.7% (inactive) | 10.6% (inactive)
4 | CO[C@@]12[C@H](COC(N)=O)C3=C(C(=O)C(C)=C(N)C3=O)N1C[C@@H]1N[C@@H]12 | -0.17% (inactive) | 11% | 26.8% (inactive) | 11.6% | 0.2% (inactive) | 106% (active) | 108% (active) | 1.2% (inactive) | 105% (active) | 124% (active) | 95.8% (active) | -2.77% (inactive)
5 | COc1ccc(C(=O)CC(=O)c2ccc(C(C)(C)C)cc2)cc1 | 168% (inactive) and 61% (inactive) | 84.8% and 202% | -0.4% (inactive) | 3% | 1.3% (inactive) | -88.8% (inactive) | -15.2% (inactive) | -3.2% (inactive) | 15.8% (inactive) | 18.1% (inactive) | 16.6% (inactive) | -0.365% (inactive)
6 | COc1cc([C@H]2Oc3cc([C@H]4Oc5cc(O)cc(O)c5C(=O)[C@@H]4O)ccc3O[C@@H]2CO)ccc1O | 75.8% (inactive) | 93% | 3.7% (inactive) | 0.8% | 1.8% (inactive) | -35.4% (inactive) | 4.2% (inactive) | 2.1% (inactive) | 18.7% (inactive) | 16.2% (inactive) | -3.4% (inactive) | 9.07% (inactive)
7 | O=C(O)P(=O)(O)O | 127% (inactive) and 15.8% (inactive) | 69.2% and 92.6% | 0.2% (inactive) | -0.8% | 0.5% (inactive) | -27.7% (inactive) | 0.7% (inactive) | -0.4% (inactive) | -5.05% (inactive) | 2.3% (inactive) | -16.6% (inactive) | -6.34% (inactive)
8 | CN(C)CCOC(=O)C(c1ccccc1)C1(O)CCCC1 (stereo not drawn) | 73.9% (inactive) and 104% (inactive) and 58% (inactive) | 70.9% and 70% and 90.8% | 0.3% (inactive) | 1.3% | 0.2% (inactive) | -18% (inactive) | -3.4% (inactive) | -3.8% (inactive) | 50.1% (active) | 20.7% (inactive) | 31.8% (inactive) | -0.0978% (inactive)
9 | Cc1nnc(NS(=O)(=O)c2ccc(N)cc2)s1 | 77.8% (inactive) and 214% (inactive) and 50.9% (inactive) | 95.4% and 74.4% and 104% | -0.1% (inactive) | 1.2% | -2.4% (inactive) | 6.15% (inactive) | 19.3% (inactive) | 2.8% (inactive) | 0.2% (inactive) | 86.3% (active) | 3.2% (inactive) | -8.84% (inactive)
10 | CCC(=O)c1c(O)cc(O)cc1O | 100% (inactive) | 70.3% | 1.8% (inactive) | 2% | 3.7% (inactive) | -16.4% (inactive) | 4.6% (inactive) | -2% (inactive) | 21.1% (inactive) | 21.5% (inactive) | 2.4% (inactive) | 8.94% (inactive)
11 | O=C(Cn1ccnc1[N+](=O)[O-])NCCO | 107% (inactive) and 46.8% (inactive) | 103% and 102% | -1.8% (inactive) | 0.3% | 2.3% (inactive) | -1.8% (inactive) | 2.6% (inactive) | -2.9% (inactive) | 19.2% (inactive) | 6.3% (inactive) | -0.6% (inactive) | -6.85% (inactive)
12 | C/C=C/c1ccc(OC)cc1 | 163% (inactive) and 38.2% (inactive) and 65% (inactive) | 88.5% and 100% and 126% | -1.7% (inactive) | 2.3% | 1.3% (inactive) | -5.7% (inactive) | 6.2% (inactive) | -1.8% (inactive) | 10.8% (inactive) | 20.9% (inactive) | -3.2% (inactive) | 6.64% (inactive)
13 | CCCCN(CCCC)CCCOC(=O)c1ccc(N)cc1 | 67.1% (inactive) and 96% (inactive) and 39.6% (inactive) | 98.6% and 79.9% and 102% | 0.5% (inactive) | 1.7% | 0.7% (inactive) | -47.6% (inactive) | 18.7% (inactive) | 0.7% (inactive) | 15% (inactive) | 21.3% (inactive) | -4.6% (inactive) | -3.82% (inactive)
14 | CCN(CC)C(=O)c1cccc(C)c1 | 18.9% (inactive) | 97.4% | 6.1% (inactive) | 3.9% | 5% (inactive) | 3.4% (inactive) | -44.2% (inactive) | 2.9% (inactive) | -3.2% (inactive) | -14.3% (inactive) | 12.4% (inactive) | 9.21% (inactive)
15 | C/C=C(/C(=C/C)c1ccc(O)cc1)c1ccc(O)cc1 | 99.8% (inactive) and 85.1% (inactive) and 15.2% (inactive) | 93.2% and 76.6% and 68.2% | 20.4% (inactive) | 2.2% | -1.9% (inactive) | 101% (active) | 49.5% (active) | 34.7% (active) | 101% (active) | 123% (active) | 102% (active) | 15.9% (inactive)
16 | COC(=O)[C@H](Cc1ccccc1)NC(=O)[C@@H](N)CC(=O)O (H-Asp-Phe-OMe) | 156% (inactive) and 74.6% (inactive) | 84.2% and 212% | 4.5% (inactive) | 1.1% | 2.8% (inactive) | -0.5% (inactive) | 6.5% (inactive) | 0.8% (inactive) | 5% (inactive) | -6.8% (inactive) | 9.55% (inactive) | 10.8% (inactive)
17 | CCn1cc(C(=O)O)c(=O)c2cnc(N3CCCC3)nc21 | 91.2% (inactive) and 141% (inactive) | 104% and 72% | -0.4% (inactive) | 1.2% | -0.4% (inactive) | -29.5% (inactive) | 1.8% (inactive) | 1.2% (inactive) | 0% (inactive) | 11.2% (inactive) | -1.2% (inactive) | 5.15% (inactive)
18 | Oc1ccc(Cl)cc1Cc1cc(Cl)ccc1O | 11.8% (inactive) | 65.1% | 10.6% (inactive) | 5.8% | -0.9% (inactive) | 100% (active) | 109% (active) | 30.9% (active) | 102% (active) | -50.4% (active) | 105% (active) | -8.92% (inactive)
19 | O=C(O)CCCC[C@@H]1SC[C@@H]2NC(=O)N[C@@H]21 | 125% (inactive) and 81.9% (inactive) | 117% and 77.7% | 0.3% (inactive) | 1.3% | -0.9% (inactive) | -1.65% (inactive) | -24.1% (inactive) | 1.6% (inactive) | -15% (inactive) | 33.7% (inactive) | 4.5% (inactive) | 12.7% (inactive)
20 | O=C(CCBr)N1CCN(C(=O)CCBr)CC1 | 146% (inactive) and 41.7% (inactive) | 86.4% and 105% | 1.4% (inactive) | 1.7% | -2.1% (inactive) | 56.1% (active) | 60.5% (active) | -4.4% (inactive) | -0.5% (inactive) | 3.9% (inactive) | -14% (inactive) | -1.69% (inactive)
21 | CCCCOc1ccc(OCCCN2CCOCC2)cc1 | 92% (inactive) and 117% (inactive) and 30.7% (inactive) | 109% and 67.4% and 85.2% | 1.4% (inactive) | 0.4% | 0.6% (inactive) | -10.8% (inactive) | 15.4% (inactive) | -1.7% (inactive) | 24.8% (inactive) | 46.8% (inactive) | 22.7% (inactive) | -17.9% (inactive)
22 | Cc1cc2cc3c(C)cc(=O)oc3c(C)c2o1 | 179% (inactive) and 284% (inactive) and 171% (inactive) | 95.9% and 75.4% and 91.9% | 2.9% (inactive) | 0.1% | -0.7% (inactive) | -8.2% (inactive) | 1.6% (inactive) | 0.5% (inactive) | 19.9% (inactive) | 35.5% (inactive) | -2.3% (inactive) | -18.4% (inactive)
23 | N[C@@H](CCC(=O)N[C@@H](CS)C(=O)NCC(=O)O)C(=O)O | 31.4% (inactive) | 68.2% | -1% (inactive) | 4% | -0.3% (inactive) | -46.1% (inactive) | 16.9% (inactive) | -3.8% (inactive) | 5.53% (inactive) | 8.1% (inactive) | -4.3% (inactive) | 0.532% (inactive)
24 | CC(=O)Nc1ccc(O)cc1 | 99.6% (inactive) and 108% (inactive) and 46.1% (inactive) | 106% and 78.8% and 112% | -0.4% (inactive) | -0.2% | -0.1% (inactive) | 9.25% (inactive) | -15.2% (inactive) | 1.9% (inactive) | 1.2% (inactive) | 34.3% (inactive) | 3.3% (inactive) | 13.8% (inactive)
